Reference: PubChem BioAssay (NCATS)
Activity calls are given as the source filed them. Calls come from the whole dose curve; as a rule, active = well fitted curve in the direction sought with a large enough effect; inconclusive = small, poorly fitted or top-dose-only effect, or effect the other way, or another doubt; inactive = no such curve, though single readings can be large or run the other way. Residues, ends and D or L forms follow the SMILES beside them. *: point of attachment. Cbz = O=C(OCc1ccccc1)*

Assay: qHTS for Inhibitors of Cell Surface uPA Generation: Validation Assay (AID 493164);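 note: RAW 264.7 macrophage cells exposed to compound for 18 h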
Details: mouse cells, plasminogen activation; series mostly up to 38.3 µM
Description: NIH Chemical Genomics Center [NCGC]
NIH Molecular Libraries Probe Centers Network [MLPCN]
Assay Submitter (PI): Thomas Bugge
The overall objective of this project is to perform a quantitative high throughput screen (qHTS) to identify novel compounds that inhibit the generation of cell surface urokinase activity. The urokinase plasminogen activator (uPA) is one of the two primary endogenous systems that mediate plasminogen activation into plasmin. Members of this system, including uPA and its receptor (uPAR), are overexpressed in several malignant tumors. This system plays a major role in adhesion, migration, invasion and metastasis of cancer cells. Small molecule inhibitors of the uPA system will serve as probes to understand the molecular mechanisms of the uPA cascade and better understanding the microenvironmental circumstances that facilitate the activation of plasminogen by uPA, and finally may provide novel candidate agents for anticancer drug therapy.
[…] […] Upon inhibition of the uPA activation cascade, the subsequent cell surface uPA activity-dependent translocation of LF into the cytoplasm is inhibited. ATP-Lite is used to measure intracellular ATP concentrations, which remain increased if LF entry into the cytoplasm is inhibited. This validation assay was performed using a small set of validation compounds.
uPA assay protocol summary:
RAW 264.7 cells were maintained in DMEM medium (Invitrogen, Carlsbad, CA) at 37C under a humidified atmosphere containing 5% CO2 and 95% air. The medium contained 10% FBS, 1 mM sodium pyruvate and 50 U/ml penicillin/streptamycin (Invitrogen, Carlsbad, CA). All compounds were screened as 7-point titration from 2.45 nM to 38.3 uM final concentration. The assay was performed in 1536-well format plate as follows:
1.Dispensing RAW 264.7 cells into 1536-well, white walled tissue culture plates at a density of 4000 cells/well (4 uL).
2.Incubation at 37 C in a 5% CO2 incubator overnight.
3.Serially diluting compounds (1:5 serial dilution; 0.0024 uM to […] final concentration) in 23 nl DMSO.
5.Incubating the compound and reagent-treated plates for 18 hours at 37 C in a 5% CO2 incubator.
6.Adding ATP-Lite (3 ul).
7.Reading plates by ViewLux with an exposure length of 5 seconds.
In the case of `c1ccc(C2CN3CCSC3=N2)cc1` (stereo not given), the outcome was “inactive”.
For `CNC(=O)c1cc2c(cn1)[nH]c1ccccc12`, the outcome was “inactive”.
For `CC(C)(C)NCC(O)COc1cccc2[nH]c(=O)[nH]c12` (stereo not given), the outcome was “inactive”.
In the case of `c1ccc2c(c1)CCC[C@H]2Nc1nc2ccccc2[nH]1`, the outcome was “inactive”.
In the case of `NC(N)=NC(N)=Nc1ccccc1`, the outcome was “inactive”.
For `Cn1cc(C(F)(F)F)nc1-c1ccc(OCC(O)CNCCOc2ccc(O)c(C(N)=O)c2)cc1` (stereo not given), the outcome was “inactive”.
For `CC(C)[C@H](NC(=O)OCc1ccccc1)C(=O)N[C@H](C=O)Cc1ccccc1` (Cbz-Val-Phe-aldehyde), the outcome was “inactive”.
With `Nc1ncnc2c1ncn2C1CCCO1` (stereo not given) the outcome was “inactive”.
For `NC(C(=O)N[C@@H]1C(=O)N2C(C(=O)O)=C(Cl)CS[C@H]12)c1ccccc1` (stereo not given in full), the outcome was “inactive”.
In the case of `CCCCCCCC/C=C\CCCCCCCC(=O)NCCc1ccc(O)c(O)c1`, the outcome was “inactive”.
In the case of `C#CC(N)CCC(=O)O` (stereo not given), the outcome was “inactive”.
For `O=C(O)c1cc2cc(F)ccc2[nH]1`, the outcome was “inactive”.
With `O=C(O)CCC(=O)N1CCCC1C(=O)O` (stereo not given) the outcome was “inactive”.
In the case of `CC(N)(C(=O)O)c1ccc(C(=O)O)cc1` (stereo not given), the outcome was “inactive”.
With `COc1ccccc1N1CCN(CCCNc2c(C)c(=O)n(C)c(=O)n2C)CC1` the outcome was “inactive”.
For `O=c1[nH]c2ccccc2c2ccccc12`, the outcome was “inactive”.
For `CCOC(=O)C12CC1/C(=N/O)c1ccccc1O2` (stereo not given), the outcome was “inactive”.
In the case of `N[C@H](C(=O)O)[C@H](O)C(=O)O`, the outcome was “inactive”.
For `CC1CCN(CC[C@H]2CCCN2S(=O)(=O)c2cccc(O)c2)CC1`, the outcome was “inactive”.
For `CC[N+](CC)(CC)CC(=O)Nc1c(C)cccc1C`, the outcome was “inactive”.
For `COc1cc([C@@H]2c3cc4c(cc3[C@H](O)C3COC(=O)[C@@H]32)OCO4)cc(OC)c1OC` (stereo not given in full), the outcome was “inactive”.
With `[Li+]` the outcome was “inactive”.
For `O=C1OC(=O)C2C3CCC(O3)C12` (stereo not given), the outcome was “inactive”.
In the case of `O=C1C2C=CC=CC2=NC(=S)N1CCN1CCC(=C(c2ccc(F)cc2)c2ccc(F)cc2)CC1` (stereo not given), the outcome was “inactive”.
With `COc1ccccc1N1CCN(CCCCNC(=O)c2ccc3ccccc3c2)CC1` the outcome was “inactive”.
For `O=c1ccn([C@@H]2O[C@H](COP(=O)(O)OP(=O)(O)O)[C@@H](O)[C@H]2O)c(=O)[nH]1`, the outcome was “inactive”.
With `O=C(N[C@@H](Cc1ccccc1)C(=O)CCl)OCc1ccccc1` the outcome was “inactive”.
With `CC[n+]1c(/C=C/C=C2/N(C)c3ccccc3C2(C)C)sc2ccccc21` the outcome was “inactive”.
For `Oc1cc2c(cc1O)C(c1ccccc1)CNCC2` (stereo not given), the outcome was “inactive”.
With `CC(C)NCC(O)COc1ccc(CC(N)=O)cc1` (stereo not given) the outcome was “inactive”.
In the case of `CNCCNS(=O)(=O)c1cccc2cnccc12`, the outcome was “inactive”.
In the case of `Cc1nc2n(c(=O)c1CCN1CCC(c3noc4cc(F)ccc34)CC1)CCCC2O` (stereo not given), the outcome was “inactive”.
With `CC(N)=NCCCC[C@@H](N)C(=O)O` the outcome was “inactive”.
With `O=c1onc2cnc3ccccc3n12` the outcome was “inactive”.
In the case of `C=CCNc1ncnc2ccc(Br)cc12`, the outcome was “inactive”.
With `CCCOC(=O)c1c(-c2ccccc2)nc(CC)c(C(=O)SCC)c1CCC` the outcome was “inactive”.
With `C=C1C[C@@]23CC[C@H]4[C@@](C)(CCC[C@@]4(C)C(=O)OC4OC(CO)C(O)C(O)C4O)[C@@H]2CC[C@]1(OC1OC(CO)C(O)C(O)C1OC1OC(CO)C(O)C(O)C1O)C3` (stereo not given in full) the outcome was “inactive”.
For `c1ccc(CN2CCC3(CCCc4ccccc43)CC2)cc1`, the outcome was “inactive”.
In the case of `CC(N)=O`, the outcome was “inactive”.
For `CC(C)(C)c1ccc(/C=C/C(=O)Nc2ccc3c(c2)OCCO3)cc1`, the outcome was “inactive”.
